Read-out in test [1]: sulfotransferase (SULT2A), SULT2A1 (gene 6822)
Briefly: CLD_SULT2A_48hr: CellzDirect (CLD) Gene Expression Assay for sulfotransferase (SULT2A) at 48 hours (AID 2283710).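 Note: hits raise SULT2A1 transcript above the 0.2% DMSO vehicle baseline.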 Put shortly:
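Primary human hepatocytes (two donor preparations) dosed daily for two days with chemicals at multiple concentrations, vehicle 0.2% DMSO; SULT2A1 mRNA induction at 48 h by quantitative nuclease protection assay, chemiluminescent read-out, fitted for gain of signal versus DMSO.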

Read-out in test [2]: HMG-CoA synthase (HMGCS2), HMGCS2 (gene 3158)
Briefly: CLD_HMGCS2_48hr: CellzDirect (CLD) Gene Expression Assay for HMG-CoA synthase (HMGCS2) at 48 hours (AID 2283711). The method in brief:
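Primary human hepatocytes from two donors dosed daily for two days, 0.2% DMSO vehicle. HMGCS2 mRNA measured 48 h after dosing by quantitative nuclease protection assay with chemiluminescent read-out; induction fitted relative to DMSO, cytotoxicity flagged by microscopy.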

A short description of test [3]: Tanguay_ZF_120hpf_ActivityScore_legacy: (Legacy) Oregon State University Tanguay Lab 120 Hour Post-fertilization zebrafish Assay Score for Activity (AID 2283742).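 For AC50: static exposure from 6 hpf until 120 hpf at 28 °C.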 Put shortly:
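Tropical 5D wild-type zebrafish embryos, dechorionated with pronase at 4 hpf, were exposed singly from 6 hpf to 120 hpf statically at 28C in 0.64% DMSO. Malformations and mortality were scored as binary by brightfield, with the activity score combining 18 morphology components.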

For test [4], the target named is Luciferin 4-monooxygenase (Photinus pyralis) (UniProt P08659). Put plainly: CCTE_Simmons_QuantiLum_inhib_2: CCTE's Firefly Luciferase Inhibition Assay, Simmons Lab (AID 2283767).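 For AC50: potency for inhibitors that lower luciferase luminescence relative to DMSO.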 Put shortly: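 Recombinant firefly luciferase (5 ng/well, 200 mM potassium phosphate with 1 mg/ml BSA) was exposed to 8 concentrations from 5 nM to 87.5 uM (final, 0.5% DMSO) for 30 min at 37C in the dark. Loss of luminescence versus DMSO was read after injecting D-luciferin/ATP-analogue reagent.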
Chain of Luciferin 4-monooxygenase (Photinus pyralis) (P08659 whole entry, looked up): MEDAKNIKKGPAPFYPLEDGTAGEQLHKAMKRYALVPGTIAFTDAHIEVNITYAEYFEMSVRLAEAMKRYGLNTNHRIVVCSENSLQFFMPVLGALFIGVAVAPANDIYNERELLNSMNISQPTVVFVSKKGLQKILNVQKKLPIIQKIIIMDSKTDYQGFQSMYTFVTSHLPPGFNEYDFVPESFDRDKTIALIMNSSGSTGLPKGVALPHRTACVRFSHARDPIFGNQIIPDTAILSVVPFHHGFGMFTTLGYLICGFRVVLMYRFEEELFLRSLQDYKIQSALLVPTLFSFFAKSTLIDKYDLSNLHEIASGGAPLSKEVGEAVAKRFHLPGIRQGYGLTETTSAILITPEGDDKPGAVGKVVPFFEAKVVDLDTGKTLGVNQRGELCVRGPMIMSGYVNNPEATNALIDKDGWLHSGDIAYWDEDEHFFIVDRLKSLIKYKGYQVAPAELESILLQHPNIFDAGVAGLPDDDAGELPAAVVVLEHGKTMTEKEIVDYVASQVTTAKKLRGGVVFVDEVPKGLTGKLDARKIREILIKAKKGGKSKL

A short description of test [5]: STM_H9_OrnithineISnorm_perc: Stemina devTOX quickPredict H9 human embryonic stem cell (hESC)-based Assay for Ornithine (ORN) Metabolite Biomarker, Normalized (AID 2283712; active = hit-call score of the fitted dose curve at least 0.9, where 1 is the maximum; inactive = score below 0.9;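 note: ornithine released into spent medium during last day measured by mass spectrometry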). Put shortly:
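Undifferentiated pluripotent H9 hESCs were exposed to compound for 72h, with media and compound replaced every 24h. Ornithine in final 24-h conditioned media was measured by UPLC-HRMS, normalized to 13C-labeled spike-in standard and to median 0.1% DMSO control.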

Test [6] in a line: STM_H9_CystineISnorm_perc: Stemina devTOX quickPredict H9 human embryonic stem cell (hESC)-based Assay for Cystine (CYSS) Metabolite Biomarker, Normalized (AID 2283713; active = hit-call score of the fitted dose curve at least 0.9, where 1 is the maximum; inactive = score below 0.9). Put shortly:
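Undifferentiated H9 hESCs were exposed to compound for 72h, with medium and compound replaced every 24h. Final-24h conditioned medium was deproteinized and analyzed by UPLC-HRMS. Cystine EIC area was normalized to spiked C13 standard and 0.1% DMSO median.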

Test [7] can be described thus: STM_H9_OrnCyssISnorm_ratio: Stemina devTOX quickPredict H9 human embryonic stem cell (hESC)-based Assay for Ornithine (ORN):Cystine (CYSS) Ratio (AID 2283714). The method in brief: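 Undifferentiated H9 hESCs were exposed to compound for 72h with media and chemical replaced every 24h. Final 24-h conditioned media were deproteinized and analysed by UPLC-HRMS. ORN and CYSS peak areas were normalized to C13 internal standards and the ratio taken versus 0.1% DMSO.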

Test [8] in a line: CEETOX_H295R_MTT_cell_viability: Viability Assessment in the CeeTox HT-H295R MTT Assay (AID 2283718; active = hit-call score of the fitted dose curve at least 0.9, where 1 is the maximum; inactive = score below 0.9;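 for AC50: curve fitted both ways so AC50 may mark viability loss or gain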). Put shortly:
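H295R cells prestimulated 48 h with 10 uM forskolin, then exposed 48 h to test chemical (0.1% DMSO final). Viability by MTT (0.5 mg/ml, 4 h, 37 C), absorbance 570/650 nm; percent change versus DMSO, bidirectional fit.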

Test [9] relates to chicken Androgen Receptor (AR), gene 422165. Briefly: ATG_chAR_XSP1: Attagene TRANS-FACTORIAL Multi-Species (XSP1) HepG2 Assay for chicken Androgen Receptor (AR) (AID 2283768). Put shortly:
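HepG2 cells transiently transfected with multiplexed GAL4-UAS reporter units expressing chimeric chicken AR-Gal4; 3 nM 6-alpha-fluorotestosterone for partial AR stimulation; 24 h after dosing, reporter mRNA by RT-PCR and capillary electrophoresis, gain-of-signal versus DMSO.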

Test [10] has as its system frog Androgen Receptor (AR), gene 399456. Put plainly: ATG_frAR_XSP1: Attagene TRANS-FACTORIAL Multi-Species (XSP1) HepG2 Assay for frog Androgen Receptor (AR) (AID 2283770). As to the method: ATG_XSP1_multi-species_TRANS is a cell-based, multiplexed assay created by modifying the existing Attagene TRANS-FACTORIAL system to include a panel of nuclear receptors from some or all the following species: human (Homo sapiens), mouse (Mus musculus), frog (Xenopus laevis), zebrafish (Danio rerio), chicken (Gallus gallus), and turtle (Chrysemys picta). The ECOTOX-FACTORIAL format uses HepG2, a human liver cell line, with measurements taken at 24 hours after chemical dosing in a 24-well plate. Xsp1 included 3 nM 6-alpha-fluorotestosterone to partially stimulate the androgen receptor.ATG_frAR_XSP1 is one of 29 assay components measured or calculated from the ATG_XSP1_multi-species_TRANS assay. It is designed to make measurements of mRNA induction, a form of inducible reporter, as detected with fluorescence intensity signals by Reverse transcription polymerase chain reaction (RT-PCR) and Capillary electrophoresis technology.The assay endpoint ATG_frAR_XSP1 was analyzed in the positive analysis fitting direction relative to DMSO as the negative control and baseline of activity. […] Furthermore, this assay endpoint can be referred to as a primary readout, because this assay has produced multiple assay endpoints where this one serves a reporter gene function. […]

The subject of test [11] is Thyroperoxidase (TPO), gene 445522. Briefly: CCTE_Simmons_GUA_TPO: CCTE's Guaiacol Assay for Thyroperoxidase (TPO) Inhibition, Simmons Lab (AID 2283750). The method in brief:
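Porcine thyroid microsomes (25 ug) in 200mM potassium phosphate, preincubated 30 s at 37C with compound (8 concentrations, 5 nM–87.5 uM) and 35mM guaiacol; 1mM H2O2 starts reaction. Absorbance change at 450nm over first 80 s; loss of signal versus DMSO, three replicates.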

Inconclusive results are not listed. Calls of active or inactive are those of the source. Rule for the calls, unless noted: active = hit-call score of the fitted dose curve at least 0.9, where 1 is the maximum; inconclusive = response in the unintended direction; inactive = score below 0.9.

Among the data in PubChem BioAssay (EPA / NIEHS) are outcome and AC50 values, retold here.

A word on the AC50: it is the concentration giving half of the maximal activity seen.

For the molecule `CCOC(=O)C(C)Oc1ccc(Oc2nc3ccc(Cl)cc3o2)cc1` (stereo not drawn), the result in test [1], in test [2] and in test [3] was inactive. Besides, the AC50 in [4] was 71.3 µM (active).
Take `CCCCC(CC)COC(=O)c1ccccc1C(=O)O` (stereo not drawn): the molecule was called inactive in [1], in [2], in [8], in [3] and in test [10]. Besides, the AC50 in test [5] was 341 µM (active); in test [6], 250 µM (active); in test [7], 283 µM (active); in [9], 26.5 µM (active).
`CCSC(=O)N(CC(C)C)CC(C)C`: the molecule was called inactive in test [1], in test [2], in test [5], in [6], in [7] and in test [3].
In the case of `COC(=O)c1c(Cl)nn(C)c1S(=O)(=O)NC(=O)Nc1nc(OC)cc(OC)n1`, the outcome in test [1] and in test [2] was inactive.
For `CCCN(CCC)c1c([N+](=O)[O-])cc(C(F)(F)F)c(N)c1[N+](=O)[O-]`, the molecule was classed as inactive in test [1], in test [5], in test [6] and in test [3].
On to `OB(O)O`, for which the call in [1], in test [2], in [5], in test [6] and in test [3] was inactive.
Consider `CCN(Cc1c(F)cccc1Cl)c1c([N+](=O)[O-])cc(C(F)(F)F)cc1[N+](=O)[O-]`, for which the molecule was called inactive in test [1], in test [6], in [7] and in test [3]. In addition, the AC50 is 17.2 µM (active) in test [5] and 13.3 µM (active) in [8].
As for `C#CCOC(=O)[C@@H](C)Oc1ccc(Oc2ncc(Cl)cc2F)cc1`, the call in test [1], in test [2], in test [8] and in test [3] was inactive. In addition, the AC50 is 65.5 µM (active) in test [5], 11.1 µM (active) in [6] and 86.9 µM (active) in test [7].
Take `CCCCOCCOCCOCc1cc2c(cc1CCC)OCO2`: the figures for the AC50 in test [1] and in test [3] were 12 µM (active) and 4.35 µM (active), respectively. For the same molecule, the result in [2], in test [8] and in test [4] was inactive.
As to `CCNc1nc(N)nc(Cl)n1`, the outcome in test [1], in test [5], in test [6], in test [7], in [8] and in [3] was inactive.
In the case of `CSC(=O)c1cccc2nnsc12`, the molecule was called inactive in [1], in test [2], in [8], in [3], in test [11] and in test [4]. The concentration at half-maximal activity (AC50) in test [5] is 80.2 µM (active); in test [6] it was 81.4 µM (active); in test [7], 78.6 µM (active).
On to `CCOC(=O)C(C)Oc1ccc(Oc2cnc3cc(Cl)ccc3n2)cc1` (stereo not drawn), for which the result in test [1], in test [5] and in test [3] was inactive. Further, the AC50 was 6.86 µM (active) in [2] and 9.92 µM (active) in test [6].
For the molecule `CCCN(CCC)C(=O)SCC`, the outcome in test [1], in [2], in [8] and in test [3] was inactive.
Regarding `COC(=O)c1ccc(CNS(C)(=O)=O)cc1S(=O)(=O)NC(=O)Nc1nc(OC)cc(OC)n1`, the molecule was called inactive in test [1].
